ELG1 genotoxic: inducers of genotoxicity in HEK293T ELG1-luciferase cells | Potency, µM (highest dose often 46 µM), for inactives: at the top dose activity change, positive = activation, hits mostly activators | HEK293T ELG1-luciferase reporter, luminescence, 16 h | 330,000 tested, 1.3% active | AID 504466; also: % of control where 0% means no effect; nearly all actives have a fitted effect of over 60% in size
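DMSO vehicle served as control against compound-treated ELG1-luciferase HEK293T cells; exposure lasted 16 hr at 37 °C and 5% CO2, followed by ONE-Glo luminescence detection after 30 min.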
NPC1 prom act: activates the NPC1 promoter; 320,000 tested, 2.4% active; Potency, µM (titrated, usually from 9.22 µM), for the others: at the top dose activation, usual class: activators; AID 485313; Huh7 NPC1 promoter luciferase reporter, 24 h; also: % of control where 0% means no effect; nearly all actives have a fitted effect of over 60% in size
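Luminescence read-out of NPC1 promoter-driven luciferase in stably transfected Huh7 cells; compounds delivered in DMSO and left 24 h at 37C, 5% CO2, qHTS titration format.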
Luc counter: blocks Kinase-Glo luciferase, a counter-screen artifact; Q27757; Kinase-Glo luciferase, ATP luminescence, 8 min; Potency, µM (series often up to 38.3 µM), without a hit: at the highest dose activity change, negative = inhibition, actives largely listed as inhibitors; 200,000 tested, 0.28% active; AID 1379; also: % is scaled to controls: 0 for no effect and ±100 for the full control effect; nearly all actives have a fitted effect of over 60% in size
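Kinase-Glo luciferase light output from ATP and luciferin was measured with 10 uM ATP, within the enzyme's linear range. Buffer: 50 mM imidazole pH 7.2, 50 mM KCl, 7 mM MgCl2, 0.01% Tween 20, 0.05% BSA; luminescence read after 8 min at ambient temperature.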
SMN2 splice up: enhancers of SMN2 splice variant expression. Potency, µM (titrated, usually from 46.1 µM), without a hit: at the highest dose activity change, positive = activation, hits mostly activators. 210,000 tested, 2.8% active. AID 1458. HEK293 SMN2-luciferase splicing reporter, luminescence, 30-36 h; also: % of control where 0% means no effect; nearly all actives have a fitted effect of over 55% in size
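HEK293 cells carry an SMN2 minigene-luciferase reporter in which exon 7 inclusion puts luciferase in frame. Cells were seeded at 2000 cells/well, attached for 10-12 hours, then exposed to compounds for 30-36 hours at 37C before ONE-Glo luminescence.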
Rab9 prom act: Rab9 promoter activation; Huh7 Rab9 promoter-luciferase reporter, luminescence, 24 h; Potency, µM (series often up to 9.22 µM), inactives show at the top dose activation, negative = inhibition, actives largely listed as activators; 320,000 tested, 2.8% active; also: % of control where 0% means no effect; nearly all actives have a fitted effect of over 60% in size
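Stable Rab9-luc Huh7, 1500 cells/well, 2 h settle; cmpd in DMSO, 24 h, 37 °C/5% CO2; luciferase reagent 10 min RT; luminescence.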
FLuc modulator: inhibits or activates purified firefly luciferase, miR-21 counter-screen. P08659. purified FLuc, Km substrates, luminescence inhibition. Potency, µM (highest dose often 57.5 µM), without a hit: at the highest dose activity change, negative = inhibition, most hits filed as inhibitors. 360,000 tested, 6.9% active;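 also: plate controls were vehicle for no effect and reference inhibitor for full effect; nearly all actives have a fitted effect of over 55% in size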
Target sequence (P08659 whole entry, looked up): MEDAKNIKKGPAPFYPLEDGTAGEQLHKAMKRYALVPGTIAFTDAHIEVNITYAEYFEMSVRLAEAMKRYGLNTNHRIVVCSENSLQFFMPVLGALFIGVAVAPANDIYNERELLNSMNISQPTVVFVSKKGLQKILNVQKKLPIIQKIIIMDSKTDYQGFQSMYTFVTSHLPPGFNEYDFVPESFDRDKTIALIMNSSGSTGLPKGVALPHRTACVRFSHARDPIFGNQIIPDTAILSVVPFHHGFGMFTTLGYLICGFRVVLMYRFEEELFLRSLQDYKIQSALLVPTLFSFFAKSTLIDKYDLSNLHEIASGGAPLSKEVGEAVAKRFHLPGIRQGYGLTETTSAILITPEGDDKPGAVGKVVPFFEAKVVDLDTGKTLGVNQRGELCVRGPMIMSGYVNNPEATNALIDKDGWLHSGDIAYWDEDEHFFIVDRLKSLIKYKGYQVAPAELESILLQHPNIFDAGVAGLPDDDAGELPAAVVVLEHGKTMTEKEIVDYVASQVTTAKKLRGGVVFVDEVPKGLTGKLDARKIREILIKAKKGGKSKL
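Purified P. pyralis luciferase, 10 nM final, with Km-level 10 uM D-luciferin and 10 uM ATP in 50 mM Tris acetate pH 7.5, 10 mM Mg acetate, 0.01% Tween-20, 0.05% BSA; 6-point qHTS titration about 60 µM downward; luminescence read.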
* marks the source's active call; other numbers are inactive results; ? = inconclusive; . = not tested or not shown; [ ] = another dose, or the depositor's remark. Hits are enriched below; roughly 7.5% of the tested compounds scored in any of these assays. Calls follow the shape of the dose curve; as a rule, active = well fitted curve in the direction sought with a large enough effect; inconclusive = small, poorly fitted or top-dose-only effect, or another doubt; inactive = no such curve, though single readings can be large; an effect the other way counts as inactive or inconclusive. Potency is read from the fitted curve at half-maximal effect.

SMILES | ELG1 genotoxic | NPC1 prom act | Luc counter | SMN2 splice up | Rab9 prom act | FLuc modulator
CCOC(=O)c1c(C)[nH]c(C)c1S(=O)(=O)N1CCCC(C(=O)Nc2cccc(CC)c2)C1 (stereo not given) | . | . | . | . | . | -3.5%
Cc1ccc(Nc2nc3nonc3[nH]c2=O)cc1C | 6.9% | 18.1% | -2.1% | 12.6% | 26.0% | 12µM*
O=C(NCc1cccnc1)c1ccc(NC(=O)c2cccc([N+](=O)[O-])c2)cc1 | 0.0% | -2.6% | -0.2% | . | -3.2% | 6.8%
CCCCC(=O)Nc1ccc2c(c1)nc(CCNC(=O)c1ccco1)n2C | 10.6% | 4.5% | . | . | 18.5% | -12.0%
Fc1ccc(N2CCN(Cc3ccccn3)CC2)cc1 | -2.2% | -7.3% | -1.8% | -5.3% | 9.0% | 0.4%
COc1cc(/C=N/Nc2cccc3cccnc23)cc(OC)c1O | 6.1% | -2.0% | -2.8% | ? | ? | 2.69µM*
Cc1cc(C)n(-c2nnc(Nc3ccc(C)c(C)c3)c3ccccc23)n1 | . | . | . | -1.6% | . | ?
CCOC(=O)c1sc(NC(=O)Nc2ccccc2F)nc1C | 0.259µM* | ? | -7.5% | -58.9% | 0.447µM* | 0.169µM*
Cc1ccc(C(=O)c2ccc(N3CCOCC3)c(F)c2)cc1 | 9.1% | 19.3% | 7.0% | -39.0% | 29.7% | 16.9µM*
CC(C)CSc1nnc2c(n1)[nH]c1ccccc12 | 0.651µM* | 3.55µM* | -9.8% | 2.24µM* | 0.708µM* | 0.675µM*
O=[N+]([O-])c1ccc(O)c(/C=N/Nc2nc3ccccc3[nH]2)c1 | 18.4µM* | -34.8% | 5.4% | -99.8% | -37.6% | ?
Cn1c(=O)c(C(=O)NCc2ccccc2)c(O)c2ccccc21 | -0.9% | ? | . | . | ? | 16.9µM*
CCn1c(SCC(=O)Nc2cccc(C)c2)nc2nc3c(cc2c1=O)COC(C)(C)C3 | -7.3% | -0.5% | . | . | -2.1% | 0.4%
CCOc1ccccc1Nc1nc(N)nc(CSc2nncn2C)n1 | -0.7% | -2.0% | -0.3% | -0.1% | -4.7% | 4.4%
CCCCC1CCC(C(=O)N(C)CC(=O)Nc2cccc(OC)c2)CC1 (stereo not given) | -4.5% | -1.4% | . | . | -1.2% | 0.2%
N#Cc1ccccc1NC(=O)c1ccc2c(c1)OCCO2 | ? | ? | . | . | ? | 21.3µM*
Cc1cccc(NC(=O)Nc2ccc(Br)cc2)n1 | 7.2% | 29.2% | . | 19.9% | ? | -19.2%
O=C1c2ccccc2C(=O)N1CCCCN(C(=O)c1ccco1)c1ccc(Cl)cc1 | -19.0% | 4.7% | 1.6% | -5.9% | 1.8% | 3.2%
Cc1ccc(/C=C2\Sc3ccccc3C2=O)s1 | ? | ? | -29.6% | ? | ? | 0.426µM*
COc1cccc(CNC(=O)Cn2ncn3cccc3c2=O)c1OC | 8.9% | 2.7% | . | . | 4.5% | -0.1%
Cc1ccc(NC(=S)N2CCCC(c3nc4ccc(C)cc4[nH]3)C2)c(C)c1 (stereo not given) | -7.2% | 1.0% | -1.6% | -4.5% | 0.2% | -8.0%
Cc1ccc(-c2cc(C(=O)N3CCN(c4ccccc4)CC3)c3ccccc3n2)cc1C | . | . | . | . | . | 2.39µM*
CSc1ccc(-c2nc3ncccn3c2Nc2ccc(C)c(C)c2)cc1 | . | . | . | 21.2% | . | -11.2%
CC(C)(C)c1ccc(C(=O)Nn2cnnc2)cc1 | 2.5% | 17.9% | . | . | 25.7% | 23.9µM*
Cc1nc2nc(CNC(=O)OC(C)(C)C)nn2c(C)c1CCC(=O)Nc1ccc2c(c1)OCO2 | 3.6% | -5.6% | . | . | -0.2% | ?
SMILES | ELG1 genotoxic | NPC1 prom act | Luc counter | SMN2 splice up | Rab9 prom act | FLuc modulator
COc1cc(/C=N/Nc2nc(=O)[nH]nc2C)ccc1O | 4.1% | -4.6% | . | . | -0.9% | ?
C/C(CC(=O)Nc1ccc(N(C)C)cc1)=N\NC(=O)c1ccccc1O | -1.4% | 5.3% | . | . | 9.9% | 12µM*
Cc1ccc2nc(C)cc(N/N=C/c3cccnc3)c2c1 | 1.9% | 0.4% | -2.3% | . | -3.6% | -0.3%
COc1ccc(-c2nn(-c3ccccc3)cc2/C=C/C(=O)N2CCOCC2)cc1OC | -1.1% | 0.3% | 0.4% | 10.7% | -2.0% | 23.9µM*
CCOC(=O)c1ccc(NC(=S)Nc2ccccc2)cc1 | 8.1% | 1.2% | 0.3% | ? | -1.9% | ?
Cc1ccccc1C(=O)Nc1nncs1 | 9.6% | 0.4% | 20.6% | -7.2% | 21.7% | 2.2%
CCS(=O)(=O)c1ncc(Cl)c(C(=O)N2CCN(c3cccc(Cl)c3)CC2)n1 | . | . | . | -82.6% | . | .
CC1(c2nnc(-c3ccc(F)cc3)o2)CC(c2ccccc2)=NO1 (stereo not given) | 3.7% | -4.8% | . | . | -3.7% | -3.8%
COc1cccc(COc2ccc3c(C)cc(=O)oc3c2)c1 | 7.3µM* | 2.24µM* | . | . | 2.82µM* | 3.01µM*
COc1cccc(C(=O)Nc2ccc(C(=O)O)cc2)c1 | 0.6% | 6.5% | . | . | -0.3% | ?
Cc1ccc(CSc2nnc(SCC(=O)N/N=C/c3c[nH]c4ccccc34)s2)cc1 | ? | 0.3% | 0.7% | -40.4% | 14.5% | ?
CCc1ccc(NC(=O)c2cc3ccccn3n2)cc1 | . | . | . | . | . | 1.9µM*
CC1=C(C(=O)OCC2CCCO2)C(c2ccncc2)C2=C(CC(C)(C)CC2=O)N1 (stereo not given) | 4.0% | 0.4% | -0.4% | 15.6% | -0.9% | 1.7%
Oc1ccc(/C=N/Nc2ncc(Cl)cc2Cl)cc1 | ? | 14.6% | . | . | 12.9% | ?
COc1ccc2cc3cc(C(=O)NC(C)C)oc3nc2c1 | ? | ? | -0.8% | . | 2µM* | 16.9µM*
CC(=Nc1ccc(C)c(C)c1)C1=C(O)CSC1=O | 18.4µM* | 20.6% | -11.4% | ? | ? | 10.7µM*
Cc1ccc(OCCNC(=O)CCNC(=O)c2ccc(Cl)cc2)cc1 | 4.9% | -4.4% | . | . | 1.5% | 3.9%
CCOC(=O)C(C)Sc1ncnc2c1nnn2-c1ccc(F)cc1 (stereo not given) | 17.4% | ? | -3.8% | 16.6% | ? | 12µM*
COc1cc(OC)c2c(=O)cc(-c3cccnc3)oc2c1 | ? | -3.4% | . | . | 0.9% | ?
COc1ccccc1NC(=O)NC(=O)c1ccccc1 | ? | 2.51µM* | . | . | ? | 1.2µM*
O=C(NCCc1ccccc1)c1ccco1 | ? | ? | -6.5% | 12.6µM* | ? | ?
COCCCNC(=O)c1cc2cc3cc(OC)ccc3nc2o1 | 6.2% | 4.7% | . | . | 9.2% | ?
O=C(CNC(=O)c1ccc(-c2ccccc2)cc1)OCc1ccc(Br)cc1 | 11.4% | 16.2% | 7.6% | 3.55µM* | 28.2% | 21.3µM*
NC(=O)c1ccsc1NC(=O)C1CCCCC1 | 15.0% | 6.6% | -1.7% | -15.9% | -7.2% | -20.5%
